Shown is part of a subset that was picked to be rich in hits.
USP2a inh: qHTS Assay for Inhibitors of Ubiquitin-specific Protease USP2a Using CHOP2 as the Reporter; USP2 core, Ub-CHOP2 coupled fluorogenic reporter, 485/531; Potency, µM (series often up to 38.3 µM), most hits filed as inhibitors; hit rate 0.01% among 330,000; AID 463254, 2010
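USP2 core (10nM final) preincubated 30min RT with compound in 20mM Tris-HCl pH 8.0, 2mM CaCl2, 2mM beta-mercaptoethanol, 0.05% CHAPS; 25nM Ub-CHOP2 plus 25nM reporter substrate added, fluorescence (Ex485/Em531) read after 60min.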
ClpP mod: qHTS Assay for Activators of ClpP; AID 651965, 2013; hit rate 1.9% among 340,000; purified B. subtilis ClpP, FRET peptide cleavage, 20 min; Potency, µM (titrated, usually from 57.5 µM); active = well fitted falling curve with a large enough effect; inconclusive = small, poorly fitted or top-dose-only effect; inactive = no such curve, though single readings can be large or run the other way; note: the source files actives as falling curves though it sought activators and does not explain the sign; nearly all actives have a fitted effect of over 65% in size
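ClpP 10 microg/mL final, pH 8 Tris/KCl buffer with BSA, glycerol, Tween-20; compound pinned in; FRET-FV substrate; RT 20 min; Ex320/Em430; ΔFRET vs ADEP 5.8 microM, DMSO, no enzyme.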
Eya2 phos inh: qHTS Assay for Inhibitors of the Phosphatase Activity of Eya2; AID 488837, 2010; Potency, µM (series often up to 76.9 µM), most hits filed as inhibitors; recombinant Eya2, OMFP fluorescence dephosphorylation (OMFP is methylfluorescein phosphate); hit rate 0.006% among 330,000
Target sequence (O00167 whole entry, looked up): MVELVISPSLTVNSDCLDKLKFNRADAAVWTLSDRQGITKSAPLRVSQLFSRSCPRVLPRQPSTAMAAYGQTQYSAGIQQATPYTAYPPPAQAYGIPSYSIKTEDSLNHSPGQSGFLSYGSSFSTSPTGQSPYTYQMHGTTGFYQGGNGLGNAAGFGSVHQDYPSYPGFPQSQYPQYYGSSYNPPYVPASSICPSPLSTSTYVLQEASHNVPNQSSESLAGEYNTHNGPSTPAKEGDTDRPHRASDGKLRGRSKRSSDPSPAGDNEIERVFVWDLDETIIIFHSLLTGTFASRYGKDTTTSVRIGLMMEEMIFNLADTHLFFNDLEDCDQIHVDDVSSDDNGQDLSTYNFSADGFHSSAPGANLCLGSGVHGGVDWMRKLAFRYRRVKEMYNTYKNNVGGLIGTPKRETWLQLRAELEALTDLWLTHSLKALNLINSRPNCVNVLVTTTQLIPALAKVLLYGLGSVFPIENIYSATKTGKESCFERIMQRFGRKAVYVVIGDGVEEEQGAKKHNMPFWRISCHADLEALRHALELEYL
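Eya2 protein (added as 0.2 uM solution) was preincubated with compound for 10 min at ambient temperature in 50 mM HEPES pH 7.5, 50 mM NaCl, 5 uM MgCl2, 0.05% BSA, 1 mM DTT. OMFP (added at 50 uM) then reacted 10 min; fluorescence read at 485/525 nm.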
GALK inhibitor: qHTS Assay for Inhibitors of Human Galactokinase (GALK); Purified GALK, Kinase-Glo residual ATP luminescence; Potency, µM (highest dose often 57.5 µM), usual class: inhibitors; hit rate 0.007% among 270,000
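Quantitative HTS: GALK 5 nM, ATP 35 uM, galactose 100 uM, 1 h room temperature, then luciferase-based ATP detection.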
Hits are given with their value; . = inactive; ? = inconclusive; / = not tested or not shown. Unless noted, calls come from the whole dose curve; as a rule, active = well fitted inhibition curve with a large enough effect; inconclusive = small, poorly fitted or top-dose-only effect, or effect the other way; inactive = flat fitted curve, though single readings scatter.

SMILES	USP2a inh	ClpP mod	Eya2 phos inh	GALK inhibitor
CC(=O)c1sc2nc(CSc3nnnn3-c3ccccc3)[nH]c(=O)c2c1C	.	.	.	.
Cn1c(-c2ccc(-c3ccccc3)cc2)c[nH]c1=S	.	13µM	.	.
O=C1CN(C(=O)COC(=O)c2ccccc2NCc2ccco2)c2ccccc2N1	.	25µM	.	.
Cc1c(C(=O)OC2CCCCC2)sc2nc[nH]c(=O)c12	.	28.2µM	.	.
CCOC(=O)N1CCN(c2ncnc3c2[nH]c2ccc(F)cc23)CC1	.	?	.	.
Cc1[nH]nc2c1C(c1ccc(F)cc1)C1=C(CC(C)(C)CC1=O)N2 (stereo not given)	.	25µM	.	.
Cc1ccc(-c2nnc(-c3cccnc3)o2)cc1	.	.	.	.
COC(=O)C1=C(C)NC(C)=C(C(=O)OC)C1c1ccc(-c2cc(Cl)ccc2Cl)o1	.	.	.	.
COC(=O)c1sc2nc(SCc3ccccc3C#N)n(N)c(=O)c2c1C	.	.	.	.
O=c1[nH]c2cc3c(cc2cc1CN(Cc1nnnn1C1CCCC1)C1CCCC1)OCCO3	.	31.6µM	.	.
CCC(C)Nc1nc(Cl)nc(NCCOc2ccccc2)n1 (stereo not given)	.	28.2µM	.	.
Cc1ccc(C(=O)Nn2c(N)c(S(=O)(=O)c3ccc(C)cc3)c3nc4ccccc4nc32)cc1	.	28.2µM	.	.
O=C(NNC(=O)C12CC3CC(CC(C3)C1)C2)c1ccccc1O	.	?	.	/
CCc1nc(NC2CCCCC2)c(C#N)c2c1COC(C)(C)C2	.	.	.	.
CCOC(=O)c1cc(-c2ccc(OC(F)F)cc2)nc2c1c(=O)[nH]c(=O)n2C	.	3.5µM	.	.
CCc1c(C)n2nc(C)cc2[nH]c1=O	.	13µM	.	.
c1ccc(-c2cc(N3CCOCC3)nc3ccccc23)cc1	/	28.2µM	/	.
Cc1ccc(S(=O)(=O)c2c(N)n(CCC(C)C)c3nc4ccccc4nc23)cc1	.	25.1µM	.	.
Nc1c(C(=O)Nc2ccc(S(=O)(=O)N3CCCC3)cc2)sc2nc3cc4c(cc3cc12)CCC4	.	25µM	.	.
COCC(=O)N1CCC(c2nc3ccccc3[nH]2)CC1	/	.	/	/
COc1ccc(-c2cnc3c(c2)CCC3(C#N)C#N)cc1	.	16µM	.	.
CS(=O)(=O)N1Cc2cc(C(=O)NCC3CC3)nc(-c3cccc(-c4cccnc4)c3)c2[C@@H]1CCO	/	.	/	/
Cn1cccc1C(=O)NCCc1ccc(Cl)cc1	.	.	.	.
Cc1ncsc1C(=O)N1N=C2/C(=C/c3ccc(N4CCOCC4)cc3)CCCC2C1c1ccc(N2CCOCC2)cc1 (stereo not given)	.	.	.	.
O=C(COc1ccc2ccccc2c1)N1CCNCC1	.	.	.	.
SMILES	USP2a inh	ClpP mod	Eya2 phos inh	GALK inhibitor
c1ccc(-c2nnc(-c3ccco3)n2-c2ccccc2)cc1	.	22µM	.	.
CCOc1ccccc1N=Cc1c(O)c2ccccc2oc1=O	.	.	.	.
CCN(CC(=O)Nc1ccc(OC)cc1)C(=O)c1oc2c(Cl)cccc2c1C	.	/	.	/
COc1ccc(-c2csc(N3CCN(C(=O)c4ccccc4)CC3)n2)cc1	.	.	.	.
C/C(=N\NC(N)=O)c1c(F)cccc1F	.	31.6µM	.	.
NCCOc1ccccc1Cc1ccccc1	.	.	.	.
Cc1cccc(OCCSc2nc3ccc(NC(=O)c4cccs4)cc3s2)c1	/	20µM	/	/
O=C(NC1CCCCCC1)c1nc2ncccn2n1	.	28.2µM	.	.
O=c1ccc(/C=C/c2ccccc2)nn1Cc1ccccc1	.	28µM	.	.
CC(=O)N1CCN(c2ccc(NC(=O)c3ccc(Cl)cc3)cc2)CC1	.	.	.	.
CCc1ccccc1N(CC)C(=O)c1cc2c(s1)-c1ccccc1OC2	/	.	/	/
CCNC(=O)N1c2ccc(OCC)cc2C(C)=CC1(C)C	.	.	.	.
COc1ccc(CNC(=O)c2cc3c(=O)n(C)c4ccccc4c3n2C)cc1	/	.	/	/
O=C(Cc1ccc(Cl)cc1)Nc1ccc(-c2nnc(-c3ccco3)o2)cc1	.	32µM	.	.
CC(C)=Nc1ccccc1C1COC(=O)C1=N (stereo not given)	.	.	.	/
CCOc1cc2[nH]c(=O)n(CCCCCC(=O)NCc3ccco3)c(=O)c2cc1OCC	.	22µM	.	.
COc1ccc(Br)c(C(=O)N2CCN(S(=O)(=O)/C=C/c3ccccc3)CC2)c1	.	28.2µM	.	.
O=C(CCS(=O)(=O)c1cccc2nonc12)NC1CCCCCC1	.	.	.	.
Cc1ccc(C)c2[nH]c(=O)c(C(c3nnnn3C3CCCC3)N3CCOCC3)cc12 (stereo not given)	.	25µM	.	.
COc1cc2c(cc1OC)-c1cc(Nc3ccc(F)cc3)nc(=O)n1CC2	.	?	.	/
CCn1c(C)c(C(C)=O)c(N2CCN(c3ccc(F)cc3)CC2)nc1=S	.	.	.	.
CC(C)c1nc(NCC2CCCO2)c(C#N)c2c1COC(C)(C)C2 (stereo not given)	.	28.2µM	.	.
COc1ccc(-c2cc3ccccc3n2CC(O)CNCCO)cc1 (stereo not given)	.	11µM	.	.
Cc1cc(N2CCOCC2)nc2ccc(NC(=S)N3CCCCC3C)cc12 (stereo not given)	.	/	.	.
CCOc1ccccc1NC(=O)CCc1c(C)nc2c3cccnc3nn2c1C	/	28µM	/	/
SMILES	USP2a inh	ClpP mod	Eya2 phos inh	GALK inhibitor
Cn1cnnc1Sc1ccc(C(=O)OCC(=O)NC2CC2)cc1[N+](=O)[O-]	.	/	.	.
Cc1cc(-c2ccccc2)c(C#N)c(N)n1	/	32µM	/	.
c1ccc(-n2nnnc2SCc2cn3ccccc3n2)cc1	.	.	.	.
C=CCn1c(SCC(=O)Nc2ccc(-c3nc4ccc(C)cc4s3)cc2)nnc1-c1ccncc1	.	3.55µM	.	.
COc1ccccc1/C=C/C(=O)N1CCOCC1	.	.	.	.
N#CCCN1CCN(S(=O)(=O)c2ccc3c(c2)CCC3)CC1	.	.	.	/
CC(=O)N1CC=C2C(C#N)=C(N)C(C#N)(C#N)C(CCc3ccccc3)C2C1 (stereo not given)	.	.	.	.
COC(=O)c1c(-c2cccs2)csc1NC(=O)COc1ccc(C(C)C)cc1	/	28µM	/	/
Cc1cc(C)c(C#N)c(N2CCN(c3ccc(F)cc3)CC2)n1	.	/	.	.
c1ccc(OCCOCCSc2ncccn2)cc1	.	20µM	.	.

Compound activity deposited in PubChem by National Center for Advancing Translational Sciences (NCATS).
